PubChem BioAssay (NCATS)
Records with an inconclusive call do not appear. The source made the active and inactive calls. Unless noted, calls come from the whole dose curve; as a rule, active = well fitted curve in the direction sought with a large enough effect; inconclusive = small, poorly fitted or top-dose-only effect, or another doubt; inactive = no such curve, though single readings can be large; an effect the other way counts as inactive or inconclusive.

How the values were obtained:
[1] = biological target: Cytochrome P450 3A4 (Homo sapiens) (UniProt P08684); assay: qHTS Assay for Inhibitors and Substrates of Cytochrome P450 3A4 (AID 884); note: series mostly up to about 57 µM; % is set by controls: 0 for no effect and ±100 for the full control effect; nearly all actives have a fitted effect of over 50% in size
How it was run: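 Luminescent readout of luciferin produced by CYP3A4 (20 nM) dealkylation of Luciferin-PPXE, 25 uM (its KM). NADPH-driven reaction ran 60 min at RT after 10 min compound preincubation; data scaled to 57 uM ketoconazole as 100% inhibition.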

[2] = biological target: DNA repair nuclease/redox regulator APEX1 (Homo sapiens) (UniProt P27695); assay: qHTS Validation Assay for Inhibitors of the Human Apurinic/apyrimidinic Endonuclease 1 (APE1) (AID 1705;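 note: TAMRA fluorescence gain over two minutes as APE1 cuts a quenched THF abasic duplex; series mostly up to about 57 µM; % is set by controls: 0 for no effect and ±100 for the full control effect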)
How it was run: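 Read-out: TAMRA fluorescence (525 nm ex, 598 nm em) from cleavage of a quenched THF abasic-site duplex, 50 nM final; activity taken as intensity change between third and first of three reads 60 s apart.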

[3] = Counterscreen for APE1 Inhibitors: Fluorescent Dye Displacement Validation Assay (AID 1707);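 note: plate controls were ThO with dsDNA and no compound for no effect and ThO without dsDNA for full effect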
How it was run: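 Endpoint fluorescence read at 480 nm excitation / 540 nm emission; DNA-binding compounds lower signal by displacing 250 nM Thiazole Orange from 50 nM dsDNA containing a tetrahydrofuran abasic site, Tris-HCl pH7.5 buffer with NaCl and MgCl2.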

[4] = biological target: Endonuclease 4 (Escherichia coli (strain K12)) (UniProt P0A6C1); assay: Counterscreen for APE1 Inhibitors: qHTS Validation Assay for Inhibitors of Endonuclease IV (AID 1708); note: % is set by controls: 0 for no effect and ±100 for the full control effect
How it was run: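 Measured as reaction progress, the fluorescence gain between first and third kinetic reads after adding 50 nM TAMRA/BHQ-2 THF duplex to 2 nM enzyme preincubated 15 min with compound; 2 mM MgCl2, pH 7.5.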

[5] = qHTS for differential inhibitors of proliferation of Plasmodium falciparum line Dd2 (AID 1882); details: Potency: Plasmodium falciparum Dd2 proliferation inhibition;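 note: series mostly up to about 29 µM; plate controls were DMSO vehicle for no effect and 0.29 µM artemisinin for full effect; nearly all actives have a fitted effect of over 65% in size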
How it was run: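 RBC culture, 0.3% parasitemia / 2.5% Hct final; cpd added by pin tool in DMSO; 72 h, 37 C, 5% CO2; lysis buffer + SYBR Green I, o/n RT dark; FI 485/535; norm. to artemisinin 0.29 uM and DMSO.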

[6] = qHTS for differential inhibitors of proliferation of Plasmodium falciparum line W2 (AID 1883); details: Potency: Plasmodium falciparum W2 proliferation inhibition;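 note: potency is the fitted concentration of half-maximal effect; parasites grown with compound for 72 h before lysis and staining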
[7] = biological target: Ferritin light chain (Equus caballus) (UniProt P02791); assay: qHTS Validation Assay for Identification of Novel General Anesthetics (AID 2323); note: series mostly up to about 77 µM; % is set by controls: 0 for no effect and ±100 for the full control effect
How it was run: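 10 uM horse-spleen apoferritin + 1-AMA (50% saturated, PBS); cpd pin-transferred, 10 min RT. Ex 380/Em 535 nm endpoint. Activity normalized between free 1-AMA and 1-AMA/apoferritin; 4-parameter Hill fit of concentration-response.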

[8] = biological target: ATP-dependent DNA helicase Q1 (Homo sapiens) (UniProt P46063); assay: qHTS Validation Assay for Inhibitors of RecQ-Like Dna Helicase 1 (RECQ1) (AID 2353);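 note: plate controls were DMSO vehicle for no effect and enzyme-free control for full effect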
How it was run: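 RECQ1T1 50 nM; forked duplex (20 bp + 30-nt ss tails) 200 nM, ATP 2 mM final; pH 8.0, 2 mM MgCl2, 2.5 ug/ml poly(dI-dC); 15 min compound preincubation; discontinuous kinetic read over 2 h at RT.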

[9] = biological target: RecQ-like DNA helicase BLM (Homo sapiens) (UniProt P54132); assay: qHTS Validation Assay for Inhibitors of Bloom's syndrome helicase (BLM) (AID 2364);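 note: plate controls were DMSO vehicle for no effect and enzyme-free control for full effect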
How it was run: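 BLM 50 nM in 25 mM Tris-HCl pH 8.0, 5 mM NaCl, 2 mM MgCl2, 1 mM DTT, 0.01% Tween-20, 2.5 ug/ml poly(dI-dC); 15 min cpd preinc, RT. Start: 200 nM forked DNA + 2 mM ATP (final). TAMRA read, 2 reads 2 h apart.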

[10] = Validation screen for inhibitors of Lassa infection (AID 463096; calls by dose curve; note: potency is the fitted concentration of half-maximal effect)
[11] = biological target: Transient receptor potential cation channel subfamily V member 1 (Homo sapiens) (UniProt Q8NER1); assay: HTS Assay for Compounds that Act as Enhancers of the Vanilloid Receptor 1 (AID 488979); note: 0% is about no effect
How it was run: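 TRPV1-expressing cells loaded with Fluo-8 calcium dye; compounds added and calcium influx read kinetically for 3 min (agonist phase), then capsaicin at EC20 added and read 2 min more for enhancement. Fluorescence ex 480/em 520 nm.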

[12] = biological target: Thyrotropin-releasing hormone receptor (Homo sapiens) (UniProt P34981); assay: qHTS for Small Molecule Agonists and Allosteric Enhancers of Human TRH Receptor: Validation Screen for Agonists (AID 493127;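 active = calcium activation more than 3 SD above the typical response in the agonist read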;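 note: intracellular calcium rise by fluo-8 fluorescence before TRH EC20 addition; 0% is about no effect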); details: TRH receptor agonist cell assay; at 2 µM; active compounds read high
How it was run: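 Read-out: intracellular calcium release measured kinetically by FDSS (fluo-8, ex 480/em 530 nm), 1 reading/s after a 10-cycle baseline. TRHR cells, 2000/well, cultured 18 h at 33.5C, dye-loaded at room temp. Compound-evoked positive calcium signal flags agonists.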

[13] = biological target: Galactokinase (Homo sapiens) (UniProt P51570); assay: qHTS Validation Assay for Inhibitors of Human Galactokinase (GALK) (AID 493189); note: 0% is about no effect
How it was run: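 Luminescence from leftover ATP (Kinase-Glo Plus, 10 min) served as read-out after a 1 h room-temperature reaction of 5 nM GALK, 100 uM galactose and 35 uM ATP at pH8.0.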

[14] = biological target: DNA dC->dU-editing enzyme APOBEC-3G (Homo sapiens) (UniProt Q9HC16); assay: qHTS for inhibitors of Vif-A3G interactions: Validation (AID 588379); note: 0% is about no effect
How it was run: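 Yellow fluorescence (Ex 488, Em 500-530) of Vif-coexpressing HeLa A3G-eYFP cells, scanned by Acumen cytometer, reports blocked A3G degradation. Cells plated at 700/well overnight at 37 deg C before compound addition, then a further overnight compound incubation at 37 deg C.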

[15] = biological target: Voltage-gated inwardly rectifying potassium channel KCNH2 (Homo sapiens) (UniProt Q12809); assay: qHTS Assay for Small Molecule Inhibitors of the Human hERG Channel Activity (AID 588834);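 note: top concentration of the series differs between compounds; % is set by controls: 0 for no effect and ±100 for the full control effect; lower thallium flux fluorescence means stronger hERG block; nearly all actives have a fitted effect of over 50% in size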
How it was run: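 Thallium-flux (FluxOR) read-out on FDSS: fluorescence read 10 s before and 2 min after stimulation buffer. hERG-BacMam-transduced U2OS cells, compound exposure about 10 min. AC50 by standard Hill equation.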

[16] = Primary qHTS for small molecule stabilizers of the endoplasmic reticulum resident proteome: Secreted ER Calcium Modulated Protein (SERCaMP) assay (AID 1508630); note: % is set by controls: 0 for no effect and ±100 for the full control effect
How it was run: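 The SH-SY5Y reporter protocol was run at 3 concentrations up to 38.3 uM (primary) or 11 concentrations (follow-up): 16 h compound, 100 nM thapsigargin for 4 h, then extracellular luciferase luminescence.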

[17] = qHTS for Inhibitors of Plasmodium falciparum (DD2) proliferation (AID 504314);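 note: parasite DNA measured by SYBR Green fluorescence after red cell lysis; plate controls were DMSO vehicle for no effect and artemisinin wells for full effect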
How it was run: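 SYBR Green DNA-fluorescence growth assay: infected RBCs at 0.3% parasitemia, 2.5% hematocrit, 72 h compound exposure, 37C, 5% CO2; overnight lysis with dye at RT; normalized to 0.29 uM artemisinin and vehicle.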

[18] = qHTS for Inhibitors of Plasmodium falciparum (GB4) proliferation (AID 504315);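 note: 0% = DMSO vehicle and -100% = 0.29 µM artemisinin control; nearly all actives have a fitted effect of over 50% in size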
How it was run: (§1)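 Parasite growth measured as SYBR Green DNA fluorescence (ex 485, em 535 nm) after overnight lysis following 72 h culture at 37 °C, 0.3% parasitemia, 2.5% hematocrit. Values normalized against DMSO and 0.29 uM artemisinin controls, with plate-stack correction.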

[19] = qHTS for Inhibitors of Plasmodium falciparum (CP250) proliferation (AID 504320);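 note: plate controls were DMSO vehicle for no effect and 0.29 µM artemisinin control for full effect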
How it was run: as §1

[20] = qHTS Assay for Identifying Gametocytocidal Compounds (AID 743244);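 note: % is set by controls: 0 for no effect and ±100 for the full control effect; actives lower the fluorescent signal which means gametocytes are killed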; details: P. falciparum 3D7 stage III-V gametocytes, alamarBlue, 72 h; max response: active compounds read low
How it was run: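 Viability read-out was resazurin reduction (alamarBlue, 24 h) measured at Ex 525/Em 598 nm. Beforehand, late-stage (III-V) 3D7 P. falciparum gametocytes at 20,000 cells/well were incubated with compound 72 h at 37C under 5% CO2.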

DNA repair nuclease/redox regulator APEX1 (Homo sapiens), sequence (P27695 whole entry, looked up): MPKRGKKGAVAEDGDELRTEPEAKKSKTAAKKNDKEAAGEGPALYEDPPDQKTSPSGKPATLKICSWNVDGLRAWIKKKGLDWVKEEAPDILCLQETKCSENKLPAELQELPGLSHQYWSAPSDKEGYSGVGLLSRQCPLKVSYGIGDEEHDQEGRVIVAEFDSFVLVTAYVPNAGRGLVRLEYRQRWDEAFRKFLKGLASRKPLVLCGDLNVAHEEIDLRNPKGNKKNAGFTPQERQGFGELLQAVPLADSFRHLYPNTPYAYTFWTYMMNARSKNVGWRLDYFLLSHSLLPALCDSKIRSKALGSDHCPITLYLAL
Galactokinase (Homo sapiens), sequence (P51570 whole entry, looked up): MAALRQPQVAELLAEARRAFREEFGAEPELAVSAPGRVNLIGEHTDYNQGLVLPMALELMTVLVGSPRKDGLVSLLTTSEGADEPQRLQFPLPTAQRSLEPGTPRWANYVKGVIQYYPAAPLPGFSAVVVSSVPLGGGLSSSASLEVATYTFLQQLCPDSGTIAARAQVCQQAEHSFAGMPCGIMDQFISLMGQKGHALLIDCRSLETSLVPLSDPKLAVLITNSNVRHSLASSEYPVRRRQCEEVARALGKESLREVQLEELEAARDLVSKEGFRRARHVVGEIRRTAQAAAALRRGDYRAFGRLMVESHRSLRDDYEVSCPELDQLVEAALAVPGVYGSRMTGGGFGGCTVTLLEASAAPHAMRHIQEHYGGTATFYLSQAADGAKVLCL
RecQ-like DNA helicase BLM (Homo sapiens), sequence (P54132 whole entry, looked up): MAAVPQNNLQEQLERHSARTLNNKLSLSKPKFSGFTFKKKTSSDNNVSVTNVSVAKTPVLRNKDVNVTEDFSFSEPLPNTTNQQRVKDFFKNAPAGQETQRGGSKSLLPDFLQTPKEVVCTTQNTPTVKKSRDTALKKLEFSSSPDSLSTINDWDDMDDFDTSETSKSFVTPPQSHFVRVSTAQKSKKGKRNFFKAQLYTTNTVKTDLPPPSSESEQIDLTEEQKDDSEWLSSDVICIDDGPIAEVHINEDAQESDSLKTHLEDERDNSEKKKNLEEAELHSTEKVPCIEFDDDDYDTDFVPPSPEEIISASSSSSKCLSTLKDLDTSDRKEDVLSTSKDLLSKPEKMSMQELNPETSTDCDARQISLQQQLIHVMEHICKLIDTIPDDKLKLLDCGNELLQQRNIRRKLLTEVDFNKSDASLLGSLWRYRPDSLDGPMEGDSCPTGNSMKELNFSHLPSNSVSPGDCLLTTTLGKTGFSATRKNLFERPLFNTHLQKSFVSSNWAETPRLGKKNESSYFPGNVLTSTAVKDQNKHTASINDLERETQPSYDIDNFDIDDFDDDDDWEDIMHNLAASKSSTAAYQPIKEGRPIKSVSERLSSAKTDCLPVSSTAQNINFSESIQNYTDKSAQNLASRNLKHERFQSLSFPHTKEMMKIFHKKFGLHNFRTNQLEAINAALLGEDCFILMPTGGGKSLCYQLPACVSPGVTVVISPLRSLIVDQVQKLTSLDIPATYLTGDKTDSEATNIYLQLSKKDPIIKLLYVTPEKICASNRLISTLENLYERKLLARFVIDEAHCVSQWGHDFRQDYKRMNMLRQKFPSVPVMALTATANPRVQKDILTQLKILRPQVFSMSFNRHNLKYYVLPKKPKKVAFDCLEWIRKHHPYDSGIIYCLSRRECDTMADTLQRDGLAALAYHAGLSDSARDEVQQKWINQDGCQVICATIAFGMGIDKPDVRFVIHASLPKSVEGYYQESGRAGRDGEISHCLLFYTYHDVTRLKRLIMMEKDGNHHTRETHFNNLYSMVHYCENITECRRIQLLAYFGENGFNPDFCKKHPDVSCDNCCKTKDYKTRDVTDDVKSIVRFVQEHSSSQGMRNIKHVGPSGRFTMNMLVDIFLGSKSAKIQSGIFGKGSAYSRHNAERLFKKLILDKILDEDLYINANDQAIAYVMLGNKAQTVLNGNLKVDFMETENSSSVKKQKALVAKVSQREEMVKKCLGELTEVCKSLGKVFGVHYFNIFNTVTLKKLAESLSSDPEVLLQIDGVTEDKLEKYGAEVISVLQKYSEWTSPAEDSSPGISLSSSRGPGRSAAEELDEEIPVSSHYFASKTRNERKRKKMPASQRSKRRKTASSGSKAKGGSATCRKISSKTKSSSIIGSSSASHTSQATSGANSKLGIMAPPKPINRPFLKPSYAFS
DNA dC->dU-editing enzyme APOBEC-3G (Homo sapiens), sequence (Q9HC16 whole entry, looked up): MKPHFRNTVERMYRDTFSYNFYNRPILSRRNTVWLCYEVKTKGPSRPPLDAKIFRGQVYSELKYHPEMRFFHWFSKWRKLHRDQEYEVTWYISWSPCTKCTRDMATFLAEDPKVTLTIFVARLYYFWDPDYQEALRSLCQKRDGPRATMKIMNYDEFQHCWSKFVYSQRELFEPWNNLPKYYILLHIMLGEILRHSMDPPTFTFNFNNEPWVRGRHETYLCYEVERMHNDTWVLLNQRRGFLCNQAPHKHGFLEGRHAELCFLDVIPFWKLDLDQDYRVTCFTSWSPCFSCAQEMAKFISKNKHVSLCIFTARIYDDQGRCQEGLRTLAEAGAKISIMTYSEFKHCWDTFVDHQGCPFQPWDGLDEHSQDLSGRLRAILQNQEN
ATP-dependent DNA helicase Q1 (Homo sapiens), sequence (P46063 whole entry, looked up): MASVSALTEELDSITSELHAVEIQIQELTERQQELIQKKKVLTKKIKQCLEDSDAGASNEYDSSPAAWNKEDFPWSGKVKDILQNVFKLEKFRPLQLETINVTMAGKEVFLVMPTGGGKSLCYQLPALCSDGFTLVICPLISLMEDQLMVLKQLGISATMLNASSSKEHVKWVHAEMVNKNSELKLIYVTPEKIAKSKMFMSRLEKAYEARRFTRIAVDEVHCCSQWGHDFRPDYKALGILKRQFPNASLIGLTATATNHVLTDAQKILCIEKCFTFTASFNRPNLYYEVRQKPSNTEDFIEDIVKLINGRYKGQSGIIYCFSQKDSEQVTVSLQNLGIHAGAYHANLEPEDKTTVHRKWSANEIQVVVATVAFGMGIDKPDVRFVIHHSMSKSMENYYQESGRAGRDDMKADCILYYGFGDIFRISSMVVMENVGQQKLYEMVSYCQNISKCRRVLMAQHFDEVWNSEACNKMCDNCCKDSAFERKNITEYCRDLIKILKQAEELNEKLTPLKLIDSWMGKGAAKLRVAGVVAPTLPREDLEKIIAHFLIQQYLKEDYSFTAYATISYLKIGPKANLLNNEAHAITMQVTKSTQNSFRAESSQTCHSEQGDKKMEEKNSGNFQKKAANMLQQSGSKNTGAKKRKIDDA
Voltage-gated inwardly rectifying potassium channel KCNH2 (Homo sapiens), sequence (Q12809 whole entry, looked up): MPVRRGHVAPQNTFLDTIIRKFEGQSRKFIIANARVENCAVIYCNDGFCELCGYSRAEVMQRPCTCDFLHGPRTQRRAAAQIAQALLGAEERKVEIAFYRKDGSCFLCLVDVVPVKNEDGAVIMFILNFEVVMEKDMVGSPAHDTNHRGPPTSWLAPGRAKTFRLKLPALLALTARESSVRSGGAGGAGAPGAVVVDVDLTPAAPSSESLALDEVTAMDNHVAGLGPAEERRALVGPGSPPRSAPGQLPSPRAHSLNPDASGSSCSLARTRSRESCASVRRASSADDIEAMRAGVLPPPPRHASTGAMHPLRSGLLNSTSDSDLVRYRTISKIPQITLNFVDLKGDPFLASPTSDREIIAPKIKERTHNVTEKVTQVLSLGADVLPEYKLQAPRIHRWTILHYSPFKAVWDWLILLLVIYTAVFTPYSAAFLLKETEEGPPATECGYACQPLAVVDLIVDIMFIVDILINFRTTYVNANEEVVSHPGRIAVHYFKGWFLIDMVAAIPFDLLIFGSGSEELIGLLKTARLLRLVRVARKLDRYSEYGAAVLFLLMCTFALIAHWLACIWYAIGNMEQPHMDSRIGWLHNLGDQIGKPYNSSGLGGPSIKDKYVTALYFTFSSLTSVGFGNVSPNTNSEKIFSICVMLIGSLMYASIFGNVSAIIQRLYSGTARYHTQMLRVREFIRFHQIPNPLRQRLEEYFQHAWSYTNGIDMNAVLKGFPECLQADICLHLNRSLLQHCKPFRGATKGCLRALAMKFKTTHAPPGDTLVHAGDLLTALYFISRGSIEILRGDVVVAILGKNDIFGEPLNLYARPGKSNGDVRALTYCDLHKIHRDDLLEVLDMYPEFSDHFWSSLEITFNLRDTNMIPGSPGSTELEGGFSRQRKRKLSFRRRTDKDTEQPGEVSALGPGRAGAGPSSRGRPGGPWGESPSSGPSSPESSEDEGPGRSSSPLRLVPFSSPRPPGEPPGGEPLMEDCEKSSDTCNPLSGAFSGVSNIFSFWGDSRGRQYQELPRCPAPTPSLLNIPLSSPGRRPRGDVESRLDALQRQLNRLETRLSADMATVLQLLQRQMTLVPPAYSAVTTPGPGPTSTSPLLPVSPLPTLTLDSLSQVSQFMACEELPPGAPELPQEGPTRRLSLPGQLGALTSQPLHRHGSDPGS
Cytochrome P450 3A4 (Homo sapiens), sequence (P08684 whole entry, looked up): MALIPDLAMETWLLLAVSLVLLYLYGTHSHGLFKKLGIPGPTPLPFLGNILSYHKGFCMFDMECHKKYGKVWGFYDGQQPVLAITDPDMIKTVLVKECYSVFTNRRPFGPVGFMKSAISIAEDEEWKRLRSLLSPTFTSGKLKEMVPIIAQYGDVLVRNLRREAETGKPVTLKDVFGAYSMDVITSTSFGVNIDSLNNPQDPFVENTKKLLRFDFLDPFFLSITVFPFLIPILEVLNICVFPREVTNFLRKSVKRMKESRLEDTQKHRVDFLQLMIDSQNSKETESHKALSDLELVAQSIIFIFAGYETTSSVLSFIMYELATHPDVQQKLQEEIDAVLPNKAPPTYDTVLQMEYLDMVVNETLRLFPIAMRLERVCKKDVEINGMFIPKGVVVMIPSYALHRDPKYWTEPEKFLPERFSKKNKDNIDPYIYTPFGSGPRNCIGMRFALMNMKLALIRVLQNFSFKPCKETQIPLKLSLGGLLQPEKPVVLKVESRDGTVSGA
Ferritin light chain (Equus caballus), sequence (P02791 2-175 limits assumed): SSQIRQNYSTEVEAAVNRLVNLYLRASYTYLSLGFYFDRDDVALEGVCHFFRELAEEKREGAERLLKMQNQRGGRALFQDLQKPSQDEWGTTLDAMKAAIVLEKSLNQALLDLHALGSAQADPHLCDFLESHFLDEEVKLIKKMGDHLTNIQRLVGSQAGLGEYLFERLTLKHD

C[C@@H]1O[C@@H](O[C@H]2C[C@@H](O)[C@]3(CO)[C@@H]4C(CC[C@]3(O)C2)[C@@]2(O)CC[C@H](C3=CC(=O)OC3)[C@@]2(C)C[C@H]4O)[C@H](O)[C@H](O)[C@H]1O (some centres undefined)
inactive: Potency [1] | Potency [2] | Potency [3] | outcome [4] | Potency [5] | outcome [7] | Potency [8] | Potency [9] | outcome [11] | activation [12] 0.375% | outcome [13] | Potency [14] | Potency [15] | Potency [16]
active: Potency [6] 11.2 µM | Potency [10] 0.1 µM

COC(=O)C1=C[C@H]([C@@H](C)[C@H](OC)c2ccccc2Br)[C@H]2[C@H]1c1ccccc1N2C
inactive: outcome [17] | outcome [18] | outcome [19]

COC(=O)[C@@]12Cc3ccccc3[C@H]1C[C@H](C)[C@@H](C)N2C(=O)C(F)(F)F
inactive: outcome [18] | outcome [19]

COC(=O)C1=NN=C(C(=O)OC)[C@@]2(C)c3ccccc3NC12 (some centres undefined)
inactive: outcome [17] | outcome [18] | outcome [19]

CCOC(=O)[C@]12C[C@]3(C)CCCN(C(=O)N[C@@H]1c1ccccc1)[C@@H]32
inactive: outcome [17] | outcome [18] | outcome [19]

COC(=O)C12CC3=CCC4C(=O)N(c5ccccc5)C(=O)C4C3Cc3ccccc3[C@H]1CNC2=O (some centres undefined)
inactive: outcome [18] | outcome [19]

COC(=O)[C@@]1(C=C2c3ccccc3[C@@H](OC)[C@@H]2C)[C@@H]2Oc3ccccc3[C@@H]21
inactive: outcome [17] | outcome [18] | outcome [19]

COc1cc([C@@H]2c3cc4c(cc3[C@@H](O)[C@H]3COC(=O)[C@H]23)OCO4)cc(OC)c1O
inactive: max response [20] 5.77%

COC(=O)C1C2CC(C)C(c3ccccc32)N1C(=O)C(F)(F)F (centres undefined)
inactive: outcome [17] | outcome [18] | outcome [19]

COC(=O)[C@@H]1[C@@H](c2ccccc2)[C@H]2C(=O)c3c(OC)cc(OC)cc3O[C@@]12c1ccc(OC)cc1
inactive: outcome [17] | outcome [18] | outcome [19]
